Screening results from PubChem BioAssay.
A selection: hits, their analogues and other compounds. The true share with any hit is near 0.13%.
IL-2 act: activators of IL-2. activation, % (series mostly up to about 46 µM). IL-2 activation reporter assay, cell-based qHTS; stimulated with anti-CD3/CD4/CD28 beads; in transgenic mouse T cells. 360,000 compounds, 0.065% hits. AID 652025; in the data active = activation above about 50%; inconclusive = mostly about 30% to 49%
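First, unstimulated transgenic mouse T cells were exposed to compound for 60 min. Next, anti-CD3/anti-CD4-coated beads with anti-CD28 were added. Finally, after 18 h at 37 degrees C, EGFP and DsRed were imaged.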
GLA inh pH 4.5: blocks human alpha-galactosidase A at pH 4.5. activity change, negative = inhibition, % at 105 µM. purified enzyme, 4-MU-alpha-Gal fluorescence, pH 4.5. P06280. 230,000 tested, under 10 active
Target sequence (P06280 whole entry, looked up): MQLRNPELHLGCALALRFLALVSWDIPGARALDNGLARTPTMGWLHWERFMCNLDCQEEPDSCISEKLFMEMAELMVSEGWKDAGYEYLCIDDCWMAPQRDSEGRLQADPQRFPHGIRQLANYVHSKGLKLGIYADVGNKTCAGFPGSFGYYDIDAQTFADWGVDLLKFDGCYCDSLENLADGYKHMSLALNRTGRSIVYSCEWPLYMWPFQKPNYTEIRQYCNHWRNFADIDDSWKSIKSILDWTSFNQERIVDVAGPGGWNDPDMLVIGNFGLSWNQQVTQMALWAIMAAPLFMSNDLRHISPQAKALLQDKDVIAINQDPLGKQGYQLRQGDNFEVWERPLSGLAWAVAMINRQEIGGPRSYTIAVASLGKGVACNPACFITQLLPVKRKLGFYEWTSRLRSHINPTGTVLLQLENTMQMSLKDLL
aGal spleen mod: alpha-galactosidase A (human) modulation. AID 2107. P06280. 240,000 compounds, 0.008% hits. human spleen homogenate, 4MU-alpha-Gal fluorescence, 40 min. Potency, µM (top dose mostly 80 µM), usual class: inhibitors
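Inhibition or activation of alpha-galactosidase in human spleen homogenate is scored by 4-MU fluorescence after 40 min at 37C, pH 5.0, with 1 mM substrate. AC50s come from concentration-response fitted to the Hill equation.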
a7 integrin act: activators of alpha7 integrin expression for muscular dystrophy | alpha7betagal myoblasts, beta-gal FDG fluorescence, 48 h | Potency, µM (top dose mostly 38.3 µM), actives largely listed as activators | 350,000 compounds, 0.064% hits; note: nearly all actives have a fitted effect of over 60% in size
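Alpha7betagal+/- myoblasts (passage 13) were plated 16-24 hr, then exposed to compounds (1:260 dilution of DMSO stock) for 48 hours at 37C. After MPER lysis, β-galactosidase reporter activity was read as FDG fluorescence (ex 480/em 540) after 30 minutes.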
Large screens that a line does not name were inactive. Unless noted, calls come from the whole dose curve; as a rule, active = well fitted curve in the direction sought with a large enough effect; inconclusive = small, poorly fitted or top-dose-only effect, or another doubt; inactive = no such curve, though single readings can be large; an effect the other way counts as inactive or inconclusive.

Cc1cc(/C=N/Nc2ccc([N+](=O)[O-])cn2)c(C)n1-c1ccccc1	none
COc1ccc(CCNC(=O)C(=O)c2c[nH]c3ccccc23)cc1	none (no result: IL-2 act, GLA inh pH 4.5, a7 integrin act)
CC(OC(=O)c1cc(-c2cccnc2)nc2ccccc12)C(=O)Nc1ccc2ccccc2c1 (centres undefined)	a7 integrin act 1.1µM
O=C(NNC(=S)Nc1ccccc1)c1cc(-c2cccnc2)nc2ccccc12	none
COC(=O)c1ccc(C2C(C(=O)c3cc4ccccc4o3)=C(O)C(=O)N2CCN2CCOCC2)cc1 (centres undefined)	a7 integrin act 10µM (no result: GLA inh pH 4.5, aGal spleen mod)
CCCCC1=CC2=C(OC(C)=O)C(=O)C(C)(OC(=O)C3CCCC3)C(=O)C2=CO1 (centres undefined)	none (no result: IL-2 act, a7 integrin act)
COc1ccc(CCn2c(=N)c(S(=O)(=O)c3ccc(Cl)cc3)cc3c(=O)n4ccccc4nc32)cc1	IL-2 act 80.5 (no result: GLA inh pH 4.5, aGal spleen mod)
Cc1nc2c(cnn2-c2ccccc2)c(=O)n1/N=C/c1ccccc1	a7 integrin act 10µM
Oc1c(Br)cc(Br)cc1CNc1cccc2cccnc12	a7 integrin act 12.6µM (no result: GLA inh pH 4.5, aGal spleen mod)
O=c1c(-c2ccc(O)cc2)coc2cc(O[C@@H]3O[C@H](CO)[C@@H](O)[C@H](O)[C@H]3O)cc(O)c12	none (no result: IL-2 act, GLA inh pH 4.5, a7 integrin act)
CCOC(=O)c1c(-c2ccccc2)csc1NC(=O)/C(C#N)=C/c1ccc(O)c(OC)c1	IL-2 act 58
Clc1cccc(Cl)c1CSc1cc2c(nn1)-c1ccccc1CC2	IL-2 act 51
Clc1cccc(Cl)c1CNC1CCCC1	IL-2 act 103.8, aGal spleen mod inconclusive
Cc1oc(CC(C)C)cc1C(=O)Nc1cccc2ccccc12	none
COc1ccc(N(CC(=O)NCCC(C)C)C(=O)c2snc(C(=O)NC3CCCCC3)c2N)c(OC)c1	a7 integrin act 10µM (no result: GLA inh pH 4.5, aGal spleen mod)
Cc1ccc(C2Nc3cccc4cccc(c34)N2)s1	a7 integrin act 3.2µM
CCCCc1nc2c(c3c1C[C@H](C)OC3)CN(C(=O)Cc1cccc(OC)c1)CC2	none (no result: IL-2 act, a7 integrin act)
Cc1ccc(NC(=O)CN2C(=O)N/C(=C/c3ccc(C)o3)C2=O)cc1	none
COc1ccc(O)c(/C=N/NC(=O)c2cc(=O)[nH]c3ccccc23)c1	a7 integrin act 5.62µM
COc1ccc(NC(=O)CSc2ccc3c4c(cccc24)C(=O)c2ccccc2-3)cc1	IL-2 act 183.8
CC(C)[C@H](NC(=O)CNC(=O)OC(C)(C)C)C(=O)N[C@H](C=O)C(C)C	none (no result: IL-2 act, GLA inh pH 4.5, a7 integrin act)
COc1ccc(CNc2nc(NCc3ccc(OC)cc3)c3ncn(C4CCCCC4)c3n2)cc1	none (no result: IL-2 act, GLA inh pH 4.5, a7 integrin act)
CC#CCN1c2ccccc2[C@]23C[C@@H](C(=O)OC)N(S(=O)(=O)c4ccc(Br)cc4)C2=NC(C(=O)OC)=C(C(=O)OC)[C@H]13	none (no result: IL-2 act, a7 integrin act)
Cc1[nH]c2ccccc2c1C(O)CN1CCN(c2cccc(C(F)(F)F)c2)CC1 (centres undefined)	GLA inh pH 4.5 inconclusive, aGal spleen mod 28µM
CCn1cc(Br)c(C(=O)NC(C)c2ccccc2)n1 (centres undefined)	IL-2 act 71.7
CC(C)(CCCCCCCCCCC(C)(C)CC(=O)O)CC(=O)O	none (no result: IL-2 act, GLA inh pH 4.5, a7 integrin act)
Cc1cc(C(=O)Nc2cccc3ccccc23)c(C)o1	a7 integrin act 7.94µM (no result: GLA inh pH 4.5, aGal spleen mod)
CCN1/C(=C/c2ccc3cc(C)cc(C)c3[n+]2CC)Sc2cc(C)ccc21	none
CCC[C@H]1C[C@H](C(=O)NC(C(C)Cl)C2O[C@@H](SC)C(OP(=O)(O)O)[C@@H](O)[C@@H]2O)N(C)C1 (some centres undefined)	none (no result: IL-2 act, GLA inh pH 4.5, a7 integrin act)
COc1ccccc1Nc1nc2c(C)cccc2cc1C#N	none
CCOC(=O)Cn1c2ccc(OC)cc2c2nc3ccccc3nc21	IL-2 act 51
C/C(=N\Nc1ncnc2sc(C)c(C)c12)c1ccccn1	IL-2 act 121.8 (no result: GLA inh pH 4.5, aGal spleen mod)
O=C(Nc1cc(Cl)cc2c1[nH]c1cnccc12)c1cccnc1	none (no result: IL-2 act, GLA inh pH 4.5, a7 integrin act)
CCOC(=O)/C(C(N)=NCCO)=C(/O)c1ccccc1	a7 integrin act 13µM
CCN1/C(=C/c2ccc3cccc(C)c3[n+]2CC)Sc2ccccc21	IL-2 act 54
O=C(NCCCN1CCCCCC1)C(c1ccccc1)C1CCCCC1 (centres undefined)	none (no result: IL-2 act, GLA inh pH 4.5, a7 integrin act)
O=C(/C=C/c1ccc(I)cc1)c1ccc(B(O)O)cc1	none (no result: IL-2 act, GLA inh pH 4.5, a7 integrin act)
O=C(CC1Nc2ccccc2NC1=O)Nc1cc(Cl)cc(Cl)c1 (centres undefined)	none
Cc1ccccc1C(=O)Nc1nnc(SC(C)C)s1	a7 integrin act 10µM
COc1ccccc1C(=O)NCC(=O)N=Nc1c(O)n(C(C)C)c2ccccc12	a7 integrin act 11µM (no result: GLA inh pH 4.5, aGal spleen mod)
COc1ccc2c(c1OC)C(Cc1ccccc1)N1CCc3cc4c(cc3C1=C2)OCO4 (centres undefined)	none (no result: IL-2 act, a7 integrin act)
CC(=O)c1cc(NC(=O)c2cccc(C(F)(F)F)c2)c(=O)oc1/C=C/N(C)C	IL-2 act 57.8
O=C(O)Cn1cc(/C=c2/sc3nc4ccccc4n3c2=O)c2ccccc21	IL-2 act 166
Oc1ccc(Cl)cc1CNC1CCCCC1	none (no result: GLA inh pH 4.5, aGal spleen mod)
